Structures are written as SMILES. The panel holds about 83,000 compounds, 20% with a hit somewhere; the sample as a whole holds those more often.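 Results are percent growth after 48 hours of single-concentration exposure. 100 means growth as in untreated cells, lower positive values show inhibition; negative values down to -100 show cell death.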 Unmarked numbers belong to inactive results. The source made the active and inactive calls. The calls were made as follows: active = growth percent below 10; inactive = the rest.

Holding throughout (test): NCI-60 one-dose screen, 48 h (100 = growth as untreated, 0 = no growth, -100 = all killed)
Holding throughout (conditions): 10 µM unless noted

The test system of experiment [1] is SK-MEL-2 melanoma.
In experiment [2] the test system is EKVX NSCLC.
For experiment [3], the system named is SN12C renal.
The subject of experiment [4] is UO-31 renal.
For experiment [5], the system named is TK-10 renal.
Experiment [6] has as its system ACHN renal.
Experiment [7] concerns CAKI-1 renal.
Experiment [8] deals with A498 renal.
For experiment [9], the system named is CCRF-CEM leukemia.
Experiment [10] relates to MOLT-4 leukemia.

Turning to `Cn1cc(-c2nnc(-c3ccccc3)s2)c2cc(Br)cnc21`, the growth was 100% in experiment [1]; 62.6% in [2]; 90.1% in [3]; 61.5% in experiment [4]; 88.2% in experiment [5]; 66.7% in [6]. The growth is 53% in [7], 60.2% in [8], -12.6% (active) in experiment [9] and 83.4% in experiment [10].
Turning to `CC1(C)CC[C@]2(C(=O)OC(=O)[C@]34CCC(C)(C)C[C@@H]3C3=CC[C@@H]5[C@@]6(C)CCC(=O)C(C)(C)[C@@H]6CC[C@@]5(C)[C@]3(C)CC4)CC[C@]3(C)C(=CC[C@@H]4[C@@]5(C)CCC(=O)C(C)(C)[C@@H]5CC[C@]43C)[C@H]2C1`, the growth is 76.1% [100 µM] in experiment [1]; 81.3% [100 µM] in experiment [2]; 55.8% [100 µM] in experiment [3]; 59.9% [100 µM] in [4]; 95.3% [100 µM] in experiment [5]; 73.8% [100 µM] in [6]. In addition, the growth in experiment [7] was 45.6% [100 µM]; in [8], 95.6% [100 µM]; in experiment [9] it was 44.4% [100 µM]; in experiment [10], 41.5% [100 µM].
Consider `N#Cc1ccc(-c2ccc(COc3ccc(CC4SC(=O)NC4=O)cc3)cc2)cc1` (stereo not given), for which the growth is 56.9% in experiment [1]; 48% in [2]; 74.4% in experiment [3]; 48.1% in experiment [4]; 85.9% in experiment [5]; 52.4% in experiment [6]. The growth in [7] was 48.1%; in experiment [8], 99.7%; in [9], 61.5%; in [10], 37.8%.
Consider `Cc1ccc(NC(=S)/N=c2/n(-c3ccccc3)nc3n2CCN3C2=NCCN2)cc1`, for which the growth was 109% in [1]; 113% in experiment [2]; 100% in experiment [3]; 92.4% in experiment [4]; 97.5% in [5]; 106% in [6]. Further, the growth is 86% in experiment [7], 81.2% in experiment [8], 102% in experiment [9] and 98.8% in experiment [10].
In the case of `O=C1Nc2ccccc2/C1=C/C(=O)c1ccc(N2CCCCC2)cc1`, the growth in experiment [1] was 113%; in experiment [2], 106%; in experiment [3], 73.5%; in experiment [4] it was 47.4%; in experiment [5], 85.8%; in experiment [6] it was 27.6%. In addition, the growth was 63.8% in experiment [7], 95.8% in experiment [8], 5.19% (active) in [9] and -6.75% (active) in [10].
For the compound `C=C(C)[C@@H]1CC[C@]2(c3ncc(C)o3)CC[C@]3(C)[C@H](CC[C@@H]4[C@@](C)(CCC#N)[C@H](C(=C)C)CC[C@]43C)[C@@H]12`, the growth in experiment [1] was -89.5% [100 µM] (active); in [2], -79.1% [100 µM] (active); in experiment [3] it was -91.5% [100 µM] (active); in experiment [4], -94.4% [100 µM] (active); in experiment [5] it was -90.6% [100 µM] (active); in experiment [6] it was -97.8% [100 µM] (active). Moreover, the growth in experiment [7] was -96.4% [100 µM] (active); in experiment [8], -93.4% [100 µM] (active); in [9], -11.1% [100 µM] (active); in [10], -35.4% [100 µM] (active).
As to `NS(=O)(=O)c1ccc(CCN2C(=O)/C(=C\c3ccccc3)C=C2c2ccc(Cl)cc2)cc1`, the growth in experiment [1] was 102%; in [2], 88.5%; in [3], 90.6%; in [4], 65.8%; in experiment [5], 113%; in experiment [6], 97%. The growth in [7] is 65.1%; in experiment [8] it was 65.6%; in experiment [9], 101%; in experiment [10], 94.8%.
As for `CCc1ccc(C2=C/C(=C/c3ccccc3)C(=O)N2CCc2ccc(S(N)(=O)=O)cc2)cc1`, the growth in experiment [1] was 104%; in experiment [2], 96.3%; in [3], 101%; in [4], 68.4%; in [5] it was 122%; in [6], 99%. Also, the growth was 67.8% in [7], 88.7% in experiment [8], 106% in experiment [9] and 97% in experiment [10].
Turning to `Cc1nn(-c2ccccc2)c(N2CCOCC2)c1-c1nc2ccc([N+](=O)[O-])cc2[nH]1`, the growth was 110% in [1]; 106% in experiment [2]; 95.2% in [3]; 81.4% in experiment [4]; 100% in [5]; 105% in experiment [6]. In addition, the growth in experiment [7] is 80%; in experiment [8] it was 76.3%; in [9] it was 92.6%; in experiment [10] it was 85.7%.
As for `CCC(C)[C@H](NC(=O)NC(=O)NC(=O)CI)C(=O)OC` (stereo not given in full), the growth was 86.1% in experiment [1]; 102% in [2]; 89.3% in [3]; -21.3% (active) in experiment [4]; 91.8% in experiment [5]; 57.3% in experiment [6]. For the same compound, the growth was -59.6% (active) in experiment [7], 89.1% in experiment [8], -46.2% (active) in experiment [9] and -16.7% (active) in experiment [10].
`Cc1cc(C)c(O)c(CNCCCCCCNCc2cc(C)cc(C)c2O)c1`: the growth was -61.8% (active) in [1]; 47.9% in experiment [2]; 29.8% in experiment [3]; -60.3% (active) in [4]; -28% (active) in [5]; -42.3% (active) in experiment [6]. Further, the growth in [7] is 26.2%; in experiment [8], 21.4%; in experiment [9], -19.9% (active); in experiment [10], -28.1% (active).

These data come from PubChem BioAssay (NCI).
